The sample as a whole holds a higher share of hits than the screen did.
GBA activity: alters purified human glucocerebrosidase activity | P04062 | purified enzyme, resorufin glucoside fluorescence (screen aimed at inhibitors), 20 min | Potency, µM | hit rate 1.1% among 48,000; in the data active means potency below about 15 µM; inconclusive means mostly about 16 µM to 33 µM;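 further: potency means the concentration at half of the fitted maximal effect; the screen sought inhibitors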
Target sequence (P04062 whole entry, looked up): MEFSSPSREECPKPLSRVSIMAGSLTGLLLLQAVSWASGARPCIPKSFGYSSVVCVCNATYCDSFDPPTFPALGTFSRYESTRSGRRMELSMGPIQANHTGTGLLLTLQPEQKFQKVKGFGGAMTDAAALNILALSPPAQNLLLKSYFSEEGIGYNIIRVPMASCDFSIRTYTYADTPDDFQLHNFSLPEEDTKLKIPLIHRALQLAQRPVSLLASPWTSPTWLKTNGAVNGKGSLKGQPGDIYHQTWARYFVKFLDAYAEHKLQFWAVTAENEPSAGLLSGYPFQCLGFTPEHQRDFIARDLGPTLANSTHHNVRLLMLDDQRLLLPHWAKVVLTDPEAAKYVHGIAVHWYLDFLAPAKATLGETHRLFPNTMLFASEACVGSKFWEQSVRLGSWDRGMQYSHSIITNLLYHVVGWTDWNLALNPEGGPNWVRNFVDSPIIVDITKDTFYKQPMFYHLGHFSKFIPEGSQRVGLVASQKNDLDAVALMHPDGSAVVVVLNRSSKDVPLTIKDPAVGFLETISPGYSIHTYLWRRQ
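Compounds titrated against 0.2 nM normal enzyme, 30 uM resorufin beta-D-glucopyranoside substrate, citrate/phosphate buffer with taurocholate and tween-20, pH 5.9. Reaction ran 20 min at room temperature; fluorescence (Ex 548/Em 600) gave AC50.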
HBB splice mod: modulators of hemoglobin beta chain splicing; HBB splicing reporter cell assay, activation; EGFP reporter with mutant IVS2-654 intron; response scale: normalised to 500 nM splice-correcting PNA; Potency, µM (titrated, usually from 46.1 µM), without a hit: at the highest dose activation, usual class: activators; hit rate 0.06% among 65,000; further: potency means the concentration at half of the fitted maximal effect; 0% is about no effect
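Compounds were applied for 2 days to HeLa EGFP-654 cells, 500/well in Optimem with 2% FCS. The reporter's EGFP is disrupted by mis-splicing of beta-globin intron IVS2-654. Readout: summed well GFP fluorescence from 488 nm laser scanning; reference was 500 nM antisense […] 654 PNA.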
Epigenetic mod: epigenetic GFP locus derepression in mouse cells; mouse C127i GFP locus derepression, cytometry, 30 h; Potency, µM (titrated, usually from 46.1 µM), for the others: at the highest dose GFP derepression (activation); hit rate 0.09% among 68,000; further: % of control where 0% means no effect
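Murine C127i mammary cells carrying a silenced, stably integrated CMV-driven GFP reporter were treated with compound for 30 hours at 37 C. After PBS washes, GFP-positive cells were counted by laser-scanning microplate cytometry.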
Ub-GFP proteasome: ubiquitin-GFP accumulation via proteasome inhibition. Ubiquitin-GFP reporter cells, proteasome inhibition, GFP fluorescence; response scale: untreated = 0%, 10 µM MG-132 = 100%. 67,000 tested, under 10 active. Potency, µM (highest dose often 45.9 µM), without a hit: at the top dose activation (GFP accumulation), actives largely listed as activators. AID 526; active means well fitted activation curve with a large enough effect, not every such curve was filed as active; inconclusive means small, poorly fitted or top-dose-only effect, or another doubt; inactive means no such curve, though single readings can be large or run the other way; further: potency means the concentration at half of the fitted maximal effect
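U2OS cells stably expressing ubiquitin(G76V)-GFP, seeded overnight in 0.5% FBS medium, were exposed to compounds (qHTS, 46 uM to 2.9 nM) for 4 hr at 37 °C. GFP-positive cells were counted by laser cytometry (488 ex/515 em), normalized between basal and 10 uM MG-132.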
USP2a inhib: USP2a (human) protease inhibition. O75604. USP2a enzymatic assay, qHTS inhibition. Potency, µM (series often up to 38.3 µM), without a hit: top-dose activity change, negative = inhibition, actives largely listed as inhibitors. hit rate 0.1% among 60,000. AID 927; further: potency means the concentration at half of the fitted maximal effect; nearly all actives have a fitted effect of over 60% in size
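Coupled readout: USP2-cleaved Ub-PLA2 (20nM final) turns over NBD C6-HPC (20uM final), Ex 460nm/Em 535nm after 2.5 h, time-zero read flagging artifacts. Enzyme (20nM final, pH 8.0 Tris) given 30 min RT with compound first; NEM defines full inhibition.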
* marks the source's active call; other numbers are inactive results; i = inactive; ? = inconclusive; · = no result shown; [ ] = dose if it differs, or a comment. Unless noted, the call rests on the fitted dose curve; in most records, active means well fitted curve in the direction sought with a large enough effect; inconclusive means small, poorly fitted or top-dose-only effect, or another doubt; inactive means no such curve, though single readings can be large; an effect the other way counts as inactive or inconclusive.

SMILES	GBA activity	HBB splice mod	Epigenetic mod	Ub-GFP proteasome	USP2a inhib
COc1ccc(CC(=O)Nc2cccc(-c3nnc(-c4ccccc4)o3)c2)cc1OC	?	-1%	-3%	-2%	23%
CCCCN(C)S(=O)(=O)c1ccc(C(=O)Nc2nnc(-c3cccs3)o2)cc1	8.2*	-1%	4%	-2%	58%
CCc1c(C(=O)Nc2nnc(C3CC3)s2)csc1C	1.5*	0%	0%	4%	1%
COc1ccc(-c2ccc(-c3noc(C)n3)c(OC)n2)cc1	>77	-1%[57.5 µM]	8%	4%	8%
O=C1CN2C(=Nc3ccc(Cl)cc3C2c2ccccc2)CN1 (configuration not stated)	1.3*	0%	1%	8%	3%
CC(=O)Nc1cccc(-c2nnc(-c3ccccc3)o2)c1	14*	0%	0%	-7%	7%
CC(=O)OC1CC[C@]2(C)C(CC[C@@]3(C)C2C(=O)C=C2C4C(C)C(C)CC[C@@]4(C(=O)O)CCC23C)C1(C)C (some centres not stated)	·	·	·	·	31%
CC(=O)NCCNc1ccnc(-c2ccccc2C)n1	·	-1%	0%[9.22 µM]	3%	14%
N#CCCn1c(=O)c(-c2cccs2)nc2cnc(N3CCOCC3)nc21	·	-2%	0%[9.22 µM]	-2%	46%
O=C1C2C3C=CC(C3)C2C(=O)N1CNc1ccc(O)cc1 (configuration not stated)	12*	·	1%	5%	191%
CC(C)(C)c1ccc(S(=O)(=O)NCCc2ccncc2)cc1	?	-1%	-2%	-1%	15%
Nc1ncnc2c1ncn2[C@@H]1CCCO1	·	1%	0%	-2%	-6%
Cc1cccc(Nc2nc(N)nc(CN3CCN(c4ccccc4F)CC3)n2)c1	1.4*	-3%[57.5 µM]	0%	-7%	40%
Cc1cc2c(cc1Cl)N(C(=O)Nc1ccnc3ccccc13)CC2	·	0%	0%	8%	11%
COc1ccccc1-c1nc(C#N)c(N2CCN(c3ccccc3)CC2)o1	10*	9%[0.369 µM]	4%	-6%	-7%
COCCn1c(=O)c(-c2cccc(C#N)c2)nc2cnc(Oc3ccc(OC)cc3)nc21	·	-1%	0%[9.22 µM]	8%	100%
COc1ccc(N2CCN(c3oc(-c4ccccc4OC)nc3C#N)CC2)cc1	>77	2%[0.369 µM]	2%	-3%	-4%
CC(C)N1CC=C2C(C#N)=C(N)C(C#N)(C#N)C(c3ccccc3)C2C1 (configuration not stated)	·	·	-3%[20.6 µM]	·	·
CC1=C/C(=C(/c2ccc(O)c(C)c2)c2ccccc2C(=O)O)C=CC1=O	·	3%[9.22 µM]	-1%[9.22 µM]	6%[9.17 µM]	·
N#CC(C(=O)NCc1ccccc1)c1nc2ccccc2nc1N1CCCC1 (configuration not stated)	>77	10µM*	?	12%	8%
COc1ccc(CNc2nc(-c3cccnc3)nn2C(=O)c2ccco2)cc1	11*	0%	-3%	2%	13%
COc1ccc(C2C(C(=O)NCCN3CCOCC3)c3ccccc3C(=O)N2C2CCCCC2)cc1 (configuration not stated)	14*	-2%	-1%	-9%	22%
CCCCN1CCc2c([nH]c3c(C)cccc23)C1=O	9.8*	-1%	-1%	13%	-10%
Cc1cc(C)n(-c2nc(NC(C)(C)C)nc(NC(C)(C)C)n2)n1	·	-1%[9.22 µM]	13µM*	0%	2%
CCCn1c(=N)n(CC(O)c2ccco2)c2ccccc21 (configuration not stated)	>77	-2%	0%	12%	5%
SMILES	GBA activity	HBB splice mod	Epigenetic mod	Ub-GFP proteasome	USP2a inhib
CCOC(=O)CC1=CC(C)(CC(=O)OCC)C(C#N)(C#N)C(N)=C1C#N (configuration not stated)	4.8*	0%[57.5 µM]	1%	0%	·
c1csc(CNc2ccnc(-c3ccoc3)n2)c1	·	-1%	-3%[9.22 µM]	2%	152%
Cc1nnc(NC(=O)c2ccccc2Br)s1	3.9*	-4%	-2%	-3%	-2%
COc1cccc(-c2cc(C(=O)Nc3cccc(O)c3)no2)c1	15*	-2%	-3%	-1%	0%
CSc1ncnc2c1ncn2C1OC(CO)C(O)C1O (configuration not stated)	·	·	·	·	-7%
CC(=O)c1c(O)c(C)c(O)c2c1OC1=CC(=O)[C@H](C(C)=O)C(=O)[C@]12C	·	·	-2%[9.22 µM]	5%	·
NC1=NC(c2cn(-c3ccccc3)nc2-c2cccs2)n2c(nc3ccccc32)N1 (configuration not stated)	12*	0%[57.5 µM]	-2%	1%	17%
CCOC(=O)C1=C(c2ccccc2)NC(SCC(=O)NC2CCCCC2)=C(C#N)C1c1ccco1 (configuration not stated)	7.7*	0%	-2%	-2%	33%
CN1CCN(Cc2nc(N)nc(Nc3ccc4c(c3)OCCO4)n2)CC1	>77	2%[57.5 µM]	0%	2%	3%
CNc1ccc(C(O)(C(F)(F)F)C(F)(F)F)cc1C(O)(C(F)(F)F)C(F)(F)F	13*	0%	-3%	8%	-4%
Cc1nnc(NC(=O)c2ccccc2F)s1	7.9*	0%[57.5 µM]	0%	2%	-6%
COc1ccc(Nc2cc(C(=O)NCCCN3CCN(C)CC3)c3ccccc3n2)c(OC)c1	>77	-2%	2%	2%	0%
Nc1nc(N2CCN(C/C=C/c3ccccc3)CC2)nc2ccccc12	8.4*	2%[1.84 µM]	3%	-3%	29%
O=C(CC(c1ccco1)S(=O)(=O)c1ccccc1)c1ccc(F)cc1 (configuration not stated)	·	·	3.2µM*	·	·
O=C(Nc1ccc(OC(=O)c2ccncc2)cc1)c1ccncc1	1.9*	-1%	0%	-6%	-3%
Cc1nnc(NC(=O)c2sc3ccccc3c2Cl)s1	15*	0%[57.5 µM]	-3%	-2%	17%
CN(CC(=O)O)Cc1c(O)c(Cl)cc(Cl)c1Cl	·	3%[9.22 µM]	0%[9.22 µM]	6%[9.17 µM]	·
CCc1ccc(C2=Nn3c(nnc3-c3cccs3)SC2)cc1	8.2*	-1%	0%	3%	?
C[C@@]12C=CC(=O)C=C1CC[C@@H]1C2=CC[C@]2(C)[C@@H]1CC[C@H]2C(=O)CN1CCN(c2cc(N3CCCC3)nc(N3CCCC3)n2)CC1	·	0%	-1%	-5%	21%
Cc1ccc(NC(=O)NC2=N/C(=C(/C#N)C(=O)N3CCCC3)c3ccccc32)cc1	9*	0%[57.5 µM]	3%	1%	-12%
COCCn1c(=O)cnc2cnc(Nc3cccc(OC)c3)nc21	·	3%	3%[9.22 µM]	16%	2%
OCCNc1nc(N2CCN(Cc3ccccc3)CC2)nc2ccccc12	13*	·	0%	0%	21%
